Mot1-301 SUMO: yeast Mot1-301 growth rescue at high temperature, primary screen, SUMOylation pathway inhibitor project, S. cerevisiae, ATP luminescence, 38.5C; S. cerevisiae Mot1-301 growth rescue; percent above DMSO median, 100 means doubled; growth rescue, % at 18.8 µM; 320,000 compounds, 1% hits; AID 2716, 2010;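 active means every valid replicate shows activation above 250% relative to neutral control wells; inactive means the rest, any valid replicate at or below 250%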
ALR H2O2 inh: inhibitors of human ALR sulfhydryl oxidase, primary screen, biochemical, H2O2 detection, HRP-luminol luminescence, single point | AID 485317, 2010 | inhibition, % (no concentration beside the values) | FAD-linked sulfhydryl oxidase ALR (Homo sapiens), P55789 | purified ALR, DTT oxidation | 290,000 compounds, 3.8% hits;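 active means mean replicate inhibition above about 79%, with every replicate also reaching it, limit read from the data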
Target sequence (P55789 whole entry, looked up): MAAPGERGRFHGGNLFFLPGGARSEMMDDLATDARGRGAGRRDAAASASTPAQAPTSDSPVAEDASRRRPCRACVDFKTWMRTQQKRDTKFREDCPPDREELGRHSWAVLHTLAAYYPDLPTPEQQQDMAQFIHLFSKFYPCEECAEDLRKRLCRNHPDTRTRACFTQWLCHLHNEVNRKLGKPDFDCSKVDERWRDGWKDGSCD
AI-2 QS mod: Vibrio harveyi AI-2 quorum sensing modulators, primary screen, JMH597 strain, luminescence/OD600 ratio | Vibrio harveyi JMH597 AI-2 luminescence/OD600 ratio, 9 h; hits give low values; strain lacks LuxN and CqsS sensors; 0 = neutral-control median | 300,000 compounds, 0.4% hits | activity change, % at 7.5 µM | AID 2094, 2009; in the data active means activity change below about -75%, passing the limit was not always enough;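 further: luminescence divided by OD600 gain over 9 h not by final OD600 alone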
HIF activator: HIF pathway transcriptional activators, primary screen, cell-based, U2OS HRE-luciferase, luminescence; U2OS HRE-luciferase reporter; normalized: DMSO 0%, desferrioxamine 100%; activation, % at 7.5 µM (by protocol); 300,000 compounds, 0.32% hits;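 active means mean activation of at least 10% of the iron chelator positive control signal, with at least half of replicates also reaching 10%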
Hits are given with their value; 0 = inactive; ? = inconclusive; - = not tested or not shown; + = active, no number. Hits are enriched below; roughly 4.8% of the tested compounds scored in any of these assays.

SMILES	Mot1-301 SUMO	ALR H2O2 inh	AI-2 QS mod	HIF activator
CCc1ccc(NC(=S)NC2CCN(Cc3ccccc3)CC2)cc1	0	96	0	0
O=C(Nc1cccc(F)c1)C1CCCN(S(=O)(=O)c2ccc(-n3cnnn3)cc2)C1 (stereo unspecified)	0	0	0	0
CC(C)C(c1nnnn1C1CCCC1)N1CCCc2ccccc21 (stereo unspecified)	0	0	0	0
Cc1cccnc1Nc1nc(-c2ccccn2)cs1	-	0	0	181.8
OCCCNCc1ccc(N(c2ccccc2)c2ccccc2)cc1	0	99	0	0
O=C(O)c1ccc(N/N=C/c2cc(Br)cs2)cc1	0	98	0	0
COc1ccc(N2CCN(C(=O)NC3CCCCC3)CC2)cc1	0	80.8	0	0
CC1CCN(C(=O)c2[nH]cnc2C(=O)Nc2cccc(Cl)c2)CC1	0	0	-	-
COc1ccc(Cl)cc1NC(=O)CN(C)C(=O)c1cn2ccccc2n1	0	0	-	-
S=C(NCc1ccc(Cl)cc1Cl)NC1CCCCC1	645	0	0	0
CCOc1cc(/C=N/NC(=O)NN(C)c2ncc(C(F)(F)F)cc2Cl)ccc1O	0	99	0	0
Cc1cccnc1Nc1nc(-c2ccccc2)cs1	0	0	0	0
COc1ccc(Cl)cc1N1C(=NC(=O)C2CCCO2)SC2CS(=O)(=O)CC21 (stereo unspecified)	0	0	0	0
Cc1ccc(OCc2n[nH]c(=S)n2Cc2ccccc2)cc1	0	-	0	0
CCOc1ccc(Br)cc1S(=O)(=O)Nc1cccc(S(=O)(=O)Nc2ccccc2C(=O)O)c1	0	-	-	-
O=C(NCC(NS(=O)(=O)OCC(Cl)(Cl)Cl)c1ccccc1)C(F)(F)F (stereo unspecified)	0	0	0	0
COC(=O)CCCC1=CC2=CC(=O)C(C)(OC(=O)c3cccs3)C(=O)C2=CN1Cc1ccc2c(c1)OCO2 (stereo unspecified)	0	-	0	19
O=C(Nc1ccc(N2CCCCC2)cc1)c1cccnc1	0	98	0	0
O=C1OCC(CO)(CO)N=C1NNc1ccccc1[N+](=O)[O-]	0	99	0	0
Cc1cc2c(ncn2Cc2ccccc2)c(N)c1C	0	93	0	0
C[C@@H](NC(=O)/C(C#N)=C/c1ccc(O)c(O)c1)c1ccccc1	0	99	-	-
C/C(=N\NC(=O)c1cc(C)nc2ccccc12)c1cccc(Cl)c1	0	0	0	0
CCCCNC(=O)/C=C/c1cccs1	0	0	0	0
CCN(CC)S(=O)(=O)c1cc(NC(=O)CNc2cccc(S(=O)(=O)N3CCCC3)c2)ccc1C	0	0	0	0
CCN(C(=O)COC(=O)/C=C/c1ccc(O)c(OC)c1)C1CCS(=O)(=O)C1 (stereo unspecified)	0	98.2	0	0
SMILES	Mot1-301 SUMO	ALR H2O2 inh	AI-2 QS mod	HIF activator
CCN(CC(=O)Nc1c(F)cccc1F)C(=O)c1ccc2c(c1)S(=O)(=O)N=C1CCCCCN12	0	0	0	0
OCC[C@@H]1C[C@@H](O)[C@H](O)[C@@]2(Cc3ccccc3O2)O1	0	0	0	0
O=C(c1ccccc1)N(Nc1ccccc1)c1ccccc1	0	76.1	0	0
C=CCn1c(SCC(=O)NCC2CCCO2)nc2scc(-c3ccco3)c2c1=O (stereo unspecified)	0	0	0	0
CCOc1ccc(NC(=O)CCC(=O)NNC(=O)c2ccc(Br)o2)cc1	0	0	0	0
COC(=O)c1ccc2nc(-c3cccc(N)c3)cn2c1	0	99.2	0	0
O=C(Nc1ccc(Br)cn1)c1ccc(COc2c(F)c(F)cc(F)c2F)o1	0	0	-	-
Cc1ccc(N2CC(=O)N(NC(=O)Nc3ccc(Cl)c(Cl)c3)CC2=O)cc1	0	-	0	0
COc1ccc(N=C2SC(C(N)=O)CC(=O)N2CCc2ccc(OC)c(OC)c2)cc1 (stereo unspecified)	0	0	0	0
CCCCn1c(NCc2ccc(N(C)C)cc2)nc2ccccc21	0	88	0	0
COc1cccc(CNC(=O)C(NS(=O)(=O)c2ccc3c(c2)CCN3C(C)=O)C(C)C)c1 (stereo unspecified)	0	0	0	0
Clc1cccc(CSc2ccc(-c3ccco3)nn2)c1	0	98	0	0
COC(=O)c1ccc(NS(=O)(=O)c2cc(-c3cc(C)no3)ccc2OC)cc1	0	0	0	0
CCN(CC)c1ccc2c(Cl)cc(=O)oc2c1	0	0	0	0
CCOC(=O)C1=C(COC(=O)c2ccc(Cl)cc2[N+](=O)[O-])NC(=O)NC1C (stereo unspecified)	0	0	0	0
CCOC(=O)N1CCN(C(=O)CCCCCn2c(=S)[nH]c3ccsc3c2=O)CC1	0	93.4	-	0
CCCN1C(=O)c2ccc(C(=O)Nc3ccccc3C(=O)O)cc2C1=O	0	97.0	0	0
CN(CCNC(=O)CCNC(=O)Cn1ccc2ccccc2c1=O)Cc1ccccc1	0	0	0	0
O=C(COC(=O)c1ccc(F)c([N+](=O)[O-])c1)NC(=O)NCc1ccccc1	0	-	-	-
Cc1ccc(CNS(=O)(=O)c2c(C(=O)N3CCCCC3)c(C)n(C)c2C)cc1	0	0	0	0
COc1ccccc1N=c1oc2cc(O)ccc2cc1C(=O)NCC1CCCO1 (stereo unspecified)	0	92	0	0
N#Cc1cccc(C(=O)OCC(=O)c2ccc3c(c2)NC(=O)CO3)c1	0	0	0	0
Cc1ccc(S(=O)(=O)N2CCN(S(=O)(=O)N3CCC(C)CC3)CC2)c(C)c1	0	0	0	0
CCOc1cccc2sc(N(CCN(CC)CC)C(=O)c3cccc(N4C(=O)CCC4=O)c3)nc12	290	0	0	0
COc1ccccc1-n1c(C)c(C(=O)O)c2cc(OC)c3ccccc3c21	0	0	0	0
SMILES	Mot1-301 SUMO	ALR H2O2 inh	AI-2 QS mod	HIF activator
O=C(Cn1ccc(NC(=O)OCc2ccccc2)nc1=O)NCCCn1ccnc1	0	0	-	-
COc1cc(/C=C(\NC(=O)c2ccccc2)C(=O)N2CC3CC(C2)c2cccc(=O)n2C3)cc(OC)c1OC (stereo unspecified)	+	0	0	0
O=C1CCC(C(=O)Nc2ccccc2N2CCCC2)=NN1	0	85	0	0
Cc1ccn2cc(-c3cccc(S(=O)(=O)N4CC(C)OC(C)C4)c3)nc2c1 (stereo unspecified)	0	97	0	0
Cc1cc(C)c2cc(CN(Cc3ccco3)C(=S)NCC3CCCO3)c(=O)[nH]c2c1 (stereo unspecified)	0	96	0	0
Cc1ccc(S(=O)(=O)c2nc(Cc3ccccc3)oc2N2CCOCC2)cc1	0	0	-	-
CC1Cc2nc(SCC(=O)NCC3CCCO3)n(-c3ccc(F)cc3)c(=O)c2S1 (stereo unspecified)	0	0	0	0
COc1ccc(-c2nc3ccccc3nc2-c2ccc(OC)c(OC)c2)cc1OC	0	0	0	0
CCOC(=O)COc1cc2c(C(=O)OCC)c(C)oc2cc1Br	0	97	0	0
CCN(C(=O)CN1CCN(c2cccc(Cl)c2)CC1)c1c(N)n(Cc2ccccc2)c(=O)[nH]c1=O	0	92	0	0
Cc1nc(SCC(=O)N2CCN(c3ccccc3)CC2)n[nH]1	0	99	0	0
COc1ccc2c(c1)[C@@H]1[C@H](CO2)[C@H](c2ccccc2)[C@]2(C)C(=O)Nc3ccc(C)cc3C(=O)N12	0	0	-	-
Cc1cc(C)cc(OCC(=O)N/N=C/c2ccc([N+](=O)[O-])o2)c1	0	0	?	0
CN(C)CCN1C(=O)C(=O)/C(=C(/O)c2ccc(S(=O)(=O)N3CCOCC3)cc2)C1c1ccccc1 (stereo unspecified)	315	0	0	0

Screening results from PubChem.
